Shown are actives, neighbours in structure and some others; about 11% of the full set was active somewhere.
NPR1 antag = Natriuretic polypeptide receptor (hNpr1) antagonism - Primary qHTS | Atrial natriuretic peptide receptor 1 (Homo sapiens), P16066 | Potency, µM (highest dose often 46.3 µM), usual class: inhibitors | hit rate 1.6% among 76,000 | HEK293 hNpr1 GloSensor cGMP, ANP-stimulated luminescence; calls by dose curve; also: nearly all actives have a fitted effect of over 60% in size
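HEK293 cells stably expressing human Npr1 and cGMP GloSensor pGS-40F, loaded 2 h with 2% GloSensor reagent, given compound 30 min at room temperature. Luminescence read before and 20 min after 0.1 nM hNppA.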
HEK cytotox = Cytotoxic Profiling in HEK 293 Cell Line of Diverse Libraries Using Quantitative High-Throughput Screening. HEK 293 viability, ATP luminescence (CellTiter-Glo), 48-72 h. Potency, µM (top dose mostly 115 µM), most hits filed as inhibitors. hit rate 6.6% among 94,000; also: nearly all actives have a fitted effect of over 60% in size
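HEK 293 cells seeded at 250 cells/well were exposed to compound for 48 or 72 hr at 37 degree Celsius. Viability taken as ATP content by CellTiter-Glo luminescence.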
NIH3T3 tox = Cytotoxic Profiling in NIH 3T3 Cell Line of Diverse Libraries Using Quantitative High-Throughput Screening; NIH 3T3 viability, CellTiter-Glo ATP luminescence, 48-72 h; Potency, µM (series often up to 96.7 µM), hits mostly inhibitors; hit rate 4.3% among 94,000; AID 1345082, 2018; also: nearly all actives have a fitted effect of over 55% in size
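Cytotoxicity was measured by CellTiter-Glo ATP luminescence after 48 or 72 h compound exposure at 37 °C. Mouse NIH 3T3 fibroblasts were seeded at 400 cells/well and dosed by 23 nL pin transfer.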
Luciferase inh = Firefly luciferase inhibition profiling of diverse chemical library using quantitative high-throughput screening; Potency, µM (highest dose often 115 µM), most hits filed as inhibitors; Luciferin 4-monooxygenase (Photinus pyralis), P08659; hit rate 2.5% among 76,000; AID 1347043, 2019; purified P. pyralis luciferase, luminescence, biochemical; also: nearly all actives have a fitted effect of over 65% in size
Target sequence (P08659 whole entry, looked up): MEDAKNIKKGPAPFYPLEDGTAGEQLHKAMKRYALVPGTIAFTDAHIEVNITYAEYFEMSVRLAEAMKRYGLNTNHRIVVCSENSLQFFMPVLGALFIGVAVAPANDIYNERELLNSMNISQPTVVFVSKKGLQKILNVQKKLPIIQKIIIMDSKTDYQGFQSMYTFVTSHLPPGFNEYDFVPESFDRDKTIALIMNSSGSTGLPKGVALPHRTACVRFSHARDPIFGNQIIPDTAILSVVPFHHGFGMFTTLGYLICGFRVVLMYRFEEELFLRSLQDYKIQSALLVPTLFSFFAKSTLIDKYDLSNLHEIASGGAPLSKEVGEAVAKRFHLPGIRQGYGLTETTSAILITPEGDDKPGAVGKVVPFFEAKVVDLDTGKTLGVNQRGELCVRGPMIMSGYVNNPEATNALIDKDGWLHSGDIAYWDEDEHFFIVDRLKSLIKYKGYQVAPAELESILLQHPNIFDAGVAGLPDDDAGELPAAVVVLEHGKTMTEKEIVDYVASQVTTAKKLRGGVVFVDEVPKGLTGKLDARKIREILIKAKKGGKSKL
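Inhibitors were tested against purified firefly luciferase in a biochemical, low-substrate format (both substrates at 10uM) and luminescence measured with a CCD imager.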
Hits are given with their value; 0 = inactive; ? = inconclusive; - = not tested or not shown. Unless noted, calls follow the shape of the dose curve; as a rule, active = well fitted curve in the direction sought with a large enough effect; inconclusive = small, poorly fitted or top-dose-only effect, or another doubt; inactive = no such curve, though single readings can be large; an effect the other way counts as inactive or inconclusive.

SMILES	NPR1 antag	HEK cytotox	NIH3T3 tox	Luciferase inh
CC(C)n1cc(CN2CCC(CO)(Cc3ccccc3Cl)CC2)cn1	0	0	0	0
COc1ccc(NC(=O)CCC2CCCN(C(=O)c3ccccc3SC)C2)cc1Cl (stereo not given)	12.6µM	?	?	?
Cc1nn(-c2ccc(C(C)C)cc2)c(C)c1[C@@H]1C=C[C@@H](NC(=O)Nc2ccc(Cl)cc2)C1	0	?	?	0
COc1ccc(CN2C[C@H]3CN(Cc4cccnc4)CCN3C2=O)cc1	0	0	0	0
Cc1ccc(-c2noc([C@@H]3Cc4nc[nH]c4CN3Cc3ccc(CO)o3)n2)cc1	0	0	0	63.1µM
Cc1ccc(-c2cccc(CN)c2)c(C)c1	-	45µM	28µM	-
O=C(Cc1cccs1)N1CCOc2ccc(CN3CCc4ccccc4C3)cc2C1	0	?	?	0
COc1cccc(-c2ccc(CN3CCCC(NC(=O)c4cccc(Cl)c4)C3)cc2)c1 (stereo not given)	-	?	32µM	-
Cn1ccc2ccc(-c3nc(C4CCOC4)no3)cc21 (stereo not given)	0	0	?	35µM
CN(C)CCN(C)C(=O)c1ccc2c(c1)NC(C)(CCCCc1ccccc1)CO2 (stereo not given)	0	100µM	31.6µM	0
CC1=C[C@@H](CNCc2ccco2)[C@H](C(C)C)C[C@H]1Cc1nnc(C(C)(C)C)o1	0	63µM	100µM	0
CN(C(=O)c1ccc2c(c1)NC(C)(CNCc1ccccc1)CO2)c1ccccc1 (stereo not given)	0	?	?	0
Cc1ccc(NC(=O)c2cc3n(n2)CC(c2ccc(Cl)cc2)OC3)c(Cl)c1 (stereo not given)	0	?	0	0
COc1cccc(CNC(=O)C2CCN(C(=O)c3ncn4c3COC(c3ccc(F)cc3)C4)CC2)c1 (stereo not given)	0	0	0	?
Cc1ncc2n1C(=O)N(C1CCN(Cc3cccc4ccccc34)CC1)C2	0	?	?	0
O=C1Nc2ccccc2CN(Cc2ccc(Cl)cc2)C12CCNCC2	0	20µM	14µM	0
C[C@H]1[C@@H]2[C@@H](O)C([C@H](C)C(=O)N3CCc4ccccc4C3)CC[C@@]2(C)CC[C@@H]1NC(=O)c1cnccn1 (stereo not given in full)	0	?	?	0
CCOc1cc(C(=O)N2CCN(c3cc(-c4ccc(Cl)cc4)[nH]n3)CC2)cc(OCC)c1OCC	0	35.5µM	31.6µM	0
Cc1nc(CN2Cc3nc(-c4cccc(C(F)(F)F)c4)ccc3OCC2=O)cs1	0	100µM	79µM	0
O=C(NCc1ccc(F)cc1)C1CCN(c2cc(C(F)(F)F)ncn2)CC1	?	?	?	0
COc1ccc(-c2cc(N3CCC(NC(=O)c4ccncc4)C3)n[nH]2)cc1 (stereo not given)	0	?	0	?
OC[C@@H]1CNC[C@H]1C1CCN(Cc2ccc(Br)cc2F)CC1	0	?	?	0
Cc1nc2c(c(-c3ccc(Cl)cc3)n1)CCN(C(=O)c1ccccc1F)CC2	0	?	0	0
O=C(O)C1=NOC2CN(Cc3ccc(C(F)(F)F)cc3)CC12 (stereo not given)	-	0	0	-
CCc1cc(N2CCC(NCCc3cccc(Cl)c3)CC2)nc(C)n1	0	?	40µM	0
SMILES	NPR1 antag	HEK cytotox	NIH3T3 tox	Luciferase inh
COc1ccc(-c2cc(N3CCCC(NC(=O)c4ccc(N(C)C)cc4)C3)n[nH]2)cc1 (stereo not given)	0	44.7µM	?	7.08µM
CSc1ccc(-c2cccc(C(=O)NCC(=O)NC3CCCCCC3)c2)cc1	-	?	0	-
COc1nc2nc(CCc3ccccc3)n(C)c2cc1Nc1ccncn1	0	0	?	50µM
O=C(c1ccc(Cl)nc1)N1CCN(c2ccc3nnc(C4CC4)n3n2)CC1	-	0	0	-
COc1cccc(Nc2ncc3c(n2)C(C)(C(=O)NC2CCOCC2)CC3)c1 (stereo not given)	0	89µM	40µM	0
COc1ccc(-c2[nH]nc3ncc(-c4cccnc4OC)nc23)c(C)c1	0	100µM	?	0
